# Results taken from PubChem BioAssay (Tox21).
# Results filed as inconclusive are left out. Where a call stands in place of a potency, no number is given. Activity calls are given as the source filed them. Unless noted, calls follow the shape of the dose curve; as a rule, active = well fitted curve in the direction sought with a large enough effect in the repeat runs; inconclusive = weak or mixed curves; inactive = no such curve, though single readings can be large; an effect the other way counts as inactive or inconclusive.
# Experiments:
# [1] = qHTS assay to identify small molecule antagonists of the estrogen related receptor (ERR) signaling pathway - cell viability counter screen (AID 1224818); conditions: ERR reporter cell line viability counter screen; series mostly up to 46.1 µM;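 also: viability measured after 17.5 h of compound exposure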
# How it was run: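 ERR reporter cells plated 6 h at 37 C/5% CO2, then compounds in DMSO pin-transferred and incubated 17.5 h at 37 C. Viability read as CellTiter-Fluor fluorescence after 30 min at 37 C.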
# [2] = qHTS assay to identify small molecule antagonists of the estrogen related receptor (ERR) signaling pathway (AID 1224819; also: nearly all actives have a fitted effect of over 50% in size; also: potency is read from the fitted curve at half-maximal effect); conditions: ERR reporter cell line, luciferase inhibition; series mostly up to 46.1 µM
# How it was run: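 ERR reporter cells were plated at 2,000 cells/well and left 6 h at 37 C/5% CO2 before pin-tool transfer of compounds in DMSO. After 18 h at 37 C, One-Glo was added and luminescence was read 30 min later at room temperature.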
# [3] = qHTS assay to identify small molecule agonists of the estrogen related receptor (ERR) signaling pathway (AID 1224820); conditions: ERR reporter cell line, luciferase agonist mode; series mostly up to 46.1 µM
# How it was run: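 ERR reporter cells (NTP line) plated 2,000/well, incubated 6 h at 37 C/5% CO2, then pinned with compounds in DMSO and held 18 h at 37 C. One-Glo added; luminescence read after 30 min at room temperature.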
# [4] = system: estrogen-related receptor alpha (ERRalpha) with PGC-1alpha coactivator, human; test: qHTS assay to identify small molecule antagonists of the estrogen related receptor signaling pathway with the pleiotropic PPARgamma coactivator (PGC) (AID 1224821; calls by dose curve;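 also: lower luminescence signal means antagonism of PGC/ERR signalling; nearly all actives have a fitted effect of over 50% in size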); conditions: ERR/PGC reporter cell line, luciferase, antagonist mode; series mostly up to 46.1 µM
# How it was run: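 Cells engineered for PGC/ERR signalling (line from NTP) were plated 6 h at 37 C/5% CO2, then exposed to DMSO-dissolved compound for 18 h at 37 C. Luciferase activity was read by One-Glo luminescence after 30 min at room temperature.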
# [5] = qHTS assay to identify small molecule antagonists of the estrogen related receptor signaling pathway with the pleiotropic PPARgamma coactivator (PGC) cell viability counter screen (AID 1224822); conditions: ERR/PGC reporter cell line viability counter screen; series mostly up to 46.1 µM
# How it was run: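 PGC/ERR cells were seeded at 2,000 cells/well, rested 6 h at 37 C/5% CO2, then given compounds in DMSO by pin tool and incubated 17.5 h at 37 C. Viability came from CellTiter-Fluor fluorescence after 30 min.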
# [6] = qHTS assay to identify small molecule agonists of the estrogen related receptor signaling pathway with the pleiotropic PPARgamma coactivator (PGC) (AID 1224823); conditions: ERR/PGC reporter cell line, luciferase agonist mode; series mostly up to 46.1 µM
# How it was run: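 PGC/ERR reporter cells were seeded, rested 6 h at 37 C/5% CO2, then exposed to compounds in DMSO by pin transfer for 18 h at 37 C. Luciferase activity was read as luminescence after One-Glo reagent and 30 min at room temperature.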
Structure (SMILES),Potency [1],Potency [2],Potency [3],Potency [4],Potency [5],Potency [6]
O=C(O)C1=CCNCC1,inactive,inactive,inactive,inactive,inactive,inactive
CCOC(=O)C1=C(O)C(=O)N(Cc2ccccc2)C1,inactive,inactive,inactive,inactive,inactive,inactive
CCCOC(=O)c1c(-c2ccccc2)nc(CC)c(C(=O)SCC)c1CCC,inactive,inactive,inactive,inactive,inactive,inactive
CN1CCc2cc(Cl)c(O)cc2[C@@H](c2ccccc2)C1,inactive,inactive,inactive,inactive,inactive,inactive
C=CC(N)CCC(=O)O (stereo not given),inactive,inactive,inactive,inactive,inactive,inactive
Nn1nnc2ccccc21,inactive,inactive,inactive,inactive,inactive,inactive
NC(CCCP(=O)(O)O)C(=O)O (stereo not given),inactive,inactive,inactive,inactive,inactive,inactive
N#CC(C#N)=C(N)/C(C#N)=C/c1ccc(O)cc1,inactive,inactive,inactive,inactive,inactive,inactive
C[C@@H](NCCc1ccc(O)cc1)[C@@H](O)c1ccc(O)cc1,inactive,inactive,inactive,inactive,inactive,inactive
Cn1cc(C2=C(c3ccc(Cl)cc3Cl)C(=O)NC2=O)c2ccccc21,inactive,21.1 µM (active),inactive,inactive,inactive,inactive
N=C(N)SCCc1cnc[nH]1,inactive,inactive,inactive,inactive,inactive,inactive
CC(N)=NCCCC[C@@H](N)C(=O)O,inactive,inactive,inactive,inactive,inactive,inactive
O=C(O)Cc1c[nH]c2ccc(O)cc12,inactive,inactive,inactive,inactive,inactive,inactive
COc1ccccc1CN[C@@H]1CCCN[C@@H]1c1ccccc1,inactive,inactive,inactive,inactive,inactive,inactive
O=c1cc(O)cc(/C=C/c2ccc(O)c(O)c2)o1,inactive,inactive,inactive,inactive,inactive,inactive
